Test results published in PubChem BioAssay AID2331 (The Scripps Research Institute Molecular Screening Center, 2010).
The other results are listed elsewhere or left out. Values without a mark were called inactive. Activity calls are given as the source filed them. No stated cut-off is given here; in the data, active means inhibition above about 9.5%; inactive means the rest.

Each compound was assayed against Serine/threonine-protein phosphatase 5 (Homo sapiens) (UniProt P53041) (assay: inhibition of human PPP5C phosphatase activity – biochemical, fluorescence, confirmation (AID 2331)). Conditions: Purified PP5, fluorogenic phosphatase substrate, at 6.7 µM, stronger effect = higher value.
Sequence of Serine/threonine-protein phosphatase 5 (Homo sapiens) (P53041 whole entry, looked up): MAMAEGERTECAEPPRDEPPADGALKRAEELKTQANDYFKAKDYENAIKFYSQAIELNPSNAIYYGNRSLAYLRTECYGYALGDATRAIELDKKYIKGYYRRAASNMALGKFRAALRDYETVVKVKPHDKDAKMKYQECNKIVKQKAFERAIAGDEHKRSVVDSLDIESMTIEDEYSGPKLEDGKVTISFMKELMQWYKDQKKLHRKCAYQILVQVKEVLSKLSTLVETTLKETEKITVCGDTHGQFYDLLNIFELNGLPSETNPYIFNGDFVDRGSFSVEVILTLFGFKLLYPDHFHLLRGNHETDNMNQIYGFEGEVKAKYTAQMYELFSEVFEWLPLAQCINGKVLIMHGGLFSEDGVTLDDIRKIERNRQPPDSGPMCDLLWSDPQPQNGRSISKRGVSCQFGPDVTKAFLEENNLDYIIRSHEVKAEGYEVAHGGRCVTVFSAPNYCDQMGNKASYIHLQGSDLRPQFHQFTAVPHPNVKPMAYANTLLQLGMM

SMILES	inhibition
COCCN1C=C2C(=O)C(C)(OC(=O)C3CCCC3)C(=O)C=C2C=C1c1ccsc1 (stereo not drawn)	43.5% (active)
O=C(C1=C[C@H](c2ccc(C(F)(F)F)cc2)C[C@H](OCc2ccc(CO)cc2)O1)N1CCN(Cc2ccccc2)CC1	3.97%
Cc1nnc(SCc2nc3ccccc3nc2C)s1	-2.92%
O=C(O)c1n[nH]nc1-c1ccccc1	41.3% (active)
CCOC(=O)Nc1ccc2c(c1)N(C(=O)CN1CCN3CCCC3C1)c1ccccc1CC2 (stereo not drawn)	-4.11%
COc1ccc(OC)c(C(=O)c2ccc(C(=O)O)cc2)c1	-7.99%
COc1cc(C(F)(F)F)c(C(=O)N(C)c2ccc(Cl)cc2)cn1	-0.02%
Cc1sc(NC(=O)C2C3CCC(O3)C2C(=O)O)c(C(=O)OC(C)C)c1-c1ccc(Cl)cc1 (stereo not drawn)	3.03%
O=c1ccc2c(-c3ccccc3S(=O)(=O)O)c3ccc(O)c(O)c3oc-2c1O	3.55%
COc1cc(/C=C2/SC(=S)N(Cc3ccccc3)C2=O)cc(OC)c1O	0.02%
CNC(=S)NNC(=O)c1oc2nc(-c3ccccc3)cc(-c3ccco3)c2c1N	-5.36%
N#Cc1c(N2CCCCC2)nc(N)c2c(N)nc(SCC(=O)O)cc12	36.8% (active)
Cc1nc(NC(CC(C)C)C(=O)O)c2nc(C)oc2n1 (stereo not drawn)	-2.93%
CN(c1ccccc1)S(=O)(=O)c1ccc(NC(=O)COc2ccccc2)cc1	1.21%
O=[N+]([O-])c1cccc2ncccc12	-1.87%
CCN1CCN(CCNC(=O)c2ccc(/C=C3/Sc4ccccc4N(Cc4cccc(C)c4)C3=O)cc2)CC1	1.06%
C[C@@]12C(=O)N(c3cccc(Br)c3)C(=O)N1[C@H](c1ccc(Cl)cc1)[C@@H]1C(=O)N(C3CCCCC3)C(=O)[C@@H]12	7.67%
CN(C)c1nc(N)nc(CSc2nnnn2-c2cccc3ccccc23)n1	-0.03%
